The results in this text go back to PubChem BioAssay.

Active and inactive are the calls of the source.

The nature of assay [1]: binders of probe aFSTL3 on microarray, primary screen, stem cell growth factor project, biochemical, small-molecule microarray, fluorescence 635/667 (AID 1064).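 Further: measures binding of the biotinylated anti-FSTL3 antibody to printed compounds.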 The following applies: higher = more signal.
Assay [2] in a line: binders from COS7 lysate, DM2A8 probe, primary screen, torsin A project, cell lysate, small-molecule microarray, fluorescence 635/667 (AID 1065). Particulars: higher = more signal, COS7 lysate expressing mutant human TOR1A.
A short description of assay [3]: binders of probe aFGF2 on microarray, primary screen, stem cell growth factor project, biochemical, small-molecule microarray, fluorescence 635/667 (AID 1067).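 Further: measures binding of biotinylated aFGF2 protein to printed compounds on slides; z-score merges feature fluorescence and signal-to-noise across triplicate slides.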 Particulars: higher = more signal.
Assay [4] can be described thus: binders of probe aFGF10 on microarray, primary screen, stem cell growth factor project, biochemical, small-molecule microarray, fluorescence 635/667 (AID 1071).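 Further: score merges 667 nm spot intensity and signal to noise from triplicate slides.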 Particulars: higher = more signal.
For assay [5], the target named is Neurogenic locus notch homolog protein 2 (Homo sapiens) (UniProt Q04721). Kind of assay: Notch2 binders on small-molecule microarrays, primary screen, biochemical, small-molecule microarray, 635 nm fluorescence, stem cell growth factors (AID 1073). Particulars: Notch2 binding, higher = more signal.
Neurogenic locus notch homolog protein 2 (Homo sapiens), sequence (Q04721 whole entry, looked up, canonical isoform): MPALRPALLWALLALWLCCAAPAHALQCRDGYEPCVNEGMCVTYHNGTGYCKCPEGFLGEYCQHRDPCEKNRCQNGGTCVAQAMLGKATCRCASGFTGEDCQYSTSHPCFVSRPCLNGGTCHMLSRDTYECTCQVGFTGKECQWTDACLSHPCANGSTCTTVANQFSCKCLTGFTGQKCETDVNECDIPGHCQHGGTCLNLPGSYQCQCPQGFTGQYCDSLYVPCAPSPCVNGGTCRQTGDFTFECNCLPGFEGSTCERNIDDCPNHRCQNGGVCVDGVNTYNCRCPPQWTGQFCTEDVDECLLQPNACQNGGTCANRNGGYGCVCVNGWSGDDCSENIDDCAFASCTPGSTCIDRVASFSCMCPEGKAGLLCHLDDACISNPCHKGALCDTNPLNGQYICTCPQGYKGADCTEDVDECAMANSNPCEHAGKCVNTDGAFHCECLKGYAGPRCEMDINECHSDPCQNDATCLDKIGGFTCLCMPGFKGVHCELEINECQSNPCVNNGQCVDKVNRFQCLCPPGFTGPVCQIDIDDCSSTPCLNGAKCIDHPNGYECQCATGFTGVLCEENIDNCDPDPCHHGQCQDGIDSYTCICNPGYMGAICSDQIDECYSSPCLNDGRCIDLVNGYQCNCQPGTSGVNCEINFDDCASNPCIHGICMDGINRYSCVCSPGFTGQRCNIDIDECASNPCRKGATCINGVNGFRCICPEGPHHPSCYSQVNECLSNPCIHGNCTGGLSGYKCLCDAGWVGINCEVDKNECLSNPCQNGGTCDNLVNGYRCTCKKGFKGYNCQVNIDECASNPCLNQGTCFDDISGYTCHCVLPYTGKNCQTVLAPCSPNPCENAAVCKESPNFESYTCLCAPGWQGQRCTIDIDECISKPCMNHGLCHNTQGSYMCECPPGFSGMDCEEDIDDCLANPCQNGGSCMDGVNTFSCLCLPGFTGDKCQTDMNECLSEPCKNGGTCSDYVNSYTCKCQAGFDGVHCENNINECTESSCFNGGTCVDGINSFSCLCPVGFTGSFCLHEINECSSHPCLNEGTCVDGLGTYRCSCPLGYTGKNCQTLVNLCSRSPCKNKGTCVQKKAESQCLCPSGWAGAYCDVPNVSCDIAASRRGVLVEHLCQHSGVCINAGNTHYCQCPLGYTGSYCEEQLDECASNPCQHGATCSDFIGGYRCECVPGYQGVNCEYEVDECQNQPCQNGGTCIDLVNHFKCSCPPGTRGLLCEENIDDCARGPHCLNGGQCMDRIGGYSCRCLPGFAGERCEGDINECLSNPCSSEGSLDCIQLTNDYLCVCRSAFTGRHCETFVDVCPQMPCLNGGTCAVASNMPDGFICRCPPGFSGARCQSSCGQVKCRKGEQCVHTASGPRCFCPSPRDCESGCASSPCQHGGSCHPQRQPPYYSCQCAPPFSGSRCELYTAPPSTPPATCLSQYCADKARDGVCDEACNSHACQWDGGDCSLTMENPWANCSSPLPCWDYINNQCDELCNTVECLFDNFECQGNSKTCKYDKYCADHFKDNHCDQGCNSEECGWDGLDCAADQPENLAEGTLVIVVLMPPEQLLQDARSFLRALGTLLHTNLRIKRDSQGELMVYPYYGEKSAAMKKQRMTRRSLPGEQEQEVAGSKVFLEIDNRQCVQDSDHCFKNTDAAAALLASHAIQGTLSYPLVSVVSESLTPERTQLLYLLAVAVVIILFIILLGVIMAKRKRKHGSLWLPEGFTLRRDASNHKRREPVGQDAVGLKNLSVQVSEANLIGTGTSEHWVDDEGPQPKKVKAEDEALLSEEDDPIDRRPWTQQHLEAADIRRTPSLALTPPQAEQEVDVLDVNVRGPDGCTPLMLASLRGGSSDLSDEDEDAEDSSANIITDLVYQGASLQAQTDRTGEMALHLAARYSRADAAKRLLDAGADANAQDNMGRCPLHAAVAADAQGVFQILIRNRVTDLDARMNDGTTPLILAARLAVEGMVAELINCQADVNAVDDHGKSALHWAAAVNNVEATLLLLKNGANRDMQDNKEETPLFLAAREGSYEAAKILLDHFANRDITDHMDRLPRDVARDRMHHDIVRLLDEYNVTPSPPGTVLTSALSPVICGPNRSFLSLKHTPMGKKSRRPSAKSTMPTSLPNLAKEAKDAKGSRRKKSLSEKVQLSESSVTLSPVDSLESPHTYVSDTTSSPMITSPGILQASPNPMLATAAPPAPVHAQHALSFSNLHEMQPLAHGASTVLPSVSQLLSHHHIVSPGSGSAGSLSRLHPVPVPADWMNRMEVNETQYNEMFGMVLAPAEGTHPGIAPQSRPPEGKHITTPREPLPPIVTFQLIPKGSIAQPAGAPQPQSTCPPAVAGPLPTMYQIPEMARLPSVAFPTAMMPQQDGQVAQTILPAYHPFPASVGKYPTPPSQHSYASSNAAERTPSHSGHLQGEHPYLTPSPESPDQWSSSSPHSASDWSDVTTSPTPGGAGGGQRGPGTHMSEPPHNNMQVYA
Assay [6] has as its target Pro-neuregulin-1, membrane-bound isoform (Homo sapiens) (UniProt Q02297). The assay can be described thus: NRG1 binders on small-molecule microarrays, primary screen, psychiatric disease protein project, biochemical, small-molecule microarray, fluorescence 635/667 (AID 1075).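 Further: score combines 667 nm spot fluorescence with signal to noise.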 The following applies: NRG1 binding, 635 nm fluorescence, higher = more signal.
For assay [7], the system named is Neuregulin-1 EGF-like domain. Kind of assay: binders of neuregulin-1 EGF-like domain, primary screen, biochemical, small-molecule microarray, 635 nm fluorescence (AID 1081).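 Further: binding of the protein to compounds printed on small-molecule microarray slides.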 Particulars: small-molecule microarray binding, higher = more signal.
Assay [8] can be described thus: FRG1 promoter luciferase signal modulators, primary screen, FRG1 inhibition for FSHD, cell-based, C2C12 myotubes, firefly/Renilla luciferase, luminescence (AID 1084). The following applies: higher = more signal, called active from +8 up or from −8 down.
Assay [9] is described as follows: binders of probe aFST on microarray, primary screen, stem cell growth factor project, biochemical, small-molecule microarray, fluorescence 635/667 (AID 1086).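 Further: score merges 667 nm fluorescence with signal-to-noise of each printed compound spot.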 Particulars: higher = more signal.
Assay [10] in a line: binders of probe aHhip on microarray, primary screen, stem cell growth factor project, biochemical, small-molecule microarray, fluorescence 635/667 (AID 1087).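 Further: score merges spot fluorescence at 667nm with spot signal to noise ratio.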 Particulars: higher = more signal.
Assay [11] has as its system PRMT1 (protein arginine N-methyltransferase 1). Kind of assay: PRMT1 binders on small-molecule microarrays, primary screen, biochemical, small-molecule microarray, 635 nm fluorescence (AID 1088).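 Further: binding of Prmt1 protein to compounds spotted on small-molecule microarray slides.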 Particulars: small-molecule microarray binding, higher = more signal.
The nature of assay [12]: yeast growth modulation, basal conditions, primary screen, YJM789 clinical isolate, OD600, 24 h (AID 1089).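 Further: growth of clinical yeast isolate S. cerevisiae YJM 789 seeded 1000 cells per well; test concentration not given here.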 The following applies: S. cerevisiae YJM789 growth, higher = more signal, called active from +8 up or from −8 down.
Assay [13] is described as follows: fission yeast growth modulation, primary screen, strain 972, OD600, 24 h, no modulator (AID 1090).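 Further: basal condition with compound alone and no growth modifier present; test concentration not given here.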 Particulars: S. pombe 972 growth, higher = more signal, called active from +8 up or from −8 down.
Assay [14] in a line: S. cerevisiae growth modulation with rapamycin, primary screen, strain BY4716, OD600, 96 h (AID 1091). Further: test concentration not given here. The following applies: higher = more signal, called active from +8 up or from −8 down.
Assay [15] concerns the target Torsin-1A-interacting protein 2 (Homo sapiens) (UniProt Q8NFQ8). The assay can be described thus: LULL1 binders on small-molecule microarray, primary screen, cell lysate, human LULL1 lysate, 635/667 nm fluorescence (AID 1092).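 Further: probe is lysate of COS7 cells overexpressing human LULL1; score merges per-feature 667 nm fluorescence with signal-to-noise.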 Particulars: hLULL1 lysate binding, 635 nm fluorescence, higher = more signal.
Assay [16] in a line: E. coli growth modulation, two-sided OD650, primary screen, E. coli filamentation project, strain DRC41, 24 h (AID 1093).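 Further: MC1000 strain lacking acrAB efflux and sulA so SOS filamentation is blocked; test concentration not given here.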 The following applies: OD650, 24 h, higher = more signal, called active from +8 up or from −8 down.
A short description of assay [17]: small-molecule microarray binders of probe aLefty2, primary screen, biochemical, biotinylated probe, 635/667 nm fluorescence (AID 1094).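 Further: score merges spot fluorescence near 667 nm with spot signal-to-noise ratio.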 The following applies: higher = more signal.
In assay [18] the test system is Noggin (protein binding on small-molecule microarray). The assay can be described thus: Noggin binders on small-molecule microarray, primary screen, biochemical, 635/667 nm fluorescence (AID 1095).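 Further: score merges 667 nm feature fluorescence with signal to noise over triplicate slides.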 The following applies: 635 nm fluorescence, higher = more signal.
Assay [19] concerns the target Neurogenic locus notch homolog protein 3 (Homo sapiens) (UniProt Q9UM47). The assay can be described thus: NOTCH3 binders on small-molecule microarray, primary screen, biochemical, 635/667 nm fluorescence (AID 1096). The following applies: NOTCH3 binding, 635 nm fluorescence, higher = more signal.
The nature of assay [20]: small-molecule microarray binders of probe aEGFR, primary screen, biochemical, biotinylated probe, 635/667 nm fluorescence (AID 1097).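 Further: probe is a biotinylated anti-EGFR antibody binding compounds printed on slides; score combines fluorescence near 667 nm and signal to noise of each spot.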 The following applies: higher = more signal.

Pro-neuregulin-1, membrane-bound isoform (Homo sapiens), sequence (Q02297 whole entry, looked up, the tested form may be a part, canonical isoform): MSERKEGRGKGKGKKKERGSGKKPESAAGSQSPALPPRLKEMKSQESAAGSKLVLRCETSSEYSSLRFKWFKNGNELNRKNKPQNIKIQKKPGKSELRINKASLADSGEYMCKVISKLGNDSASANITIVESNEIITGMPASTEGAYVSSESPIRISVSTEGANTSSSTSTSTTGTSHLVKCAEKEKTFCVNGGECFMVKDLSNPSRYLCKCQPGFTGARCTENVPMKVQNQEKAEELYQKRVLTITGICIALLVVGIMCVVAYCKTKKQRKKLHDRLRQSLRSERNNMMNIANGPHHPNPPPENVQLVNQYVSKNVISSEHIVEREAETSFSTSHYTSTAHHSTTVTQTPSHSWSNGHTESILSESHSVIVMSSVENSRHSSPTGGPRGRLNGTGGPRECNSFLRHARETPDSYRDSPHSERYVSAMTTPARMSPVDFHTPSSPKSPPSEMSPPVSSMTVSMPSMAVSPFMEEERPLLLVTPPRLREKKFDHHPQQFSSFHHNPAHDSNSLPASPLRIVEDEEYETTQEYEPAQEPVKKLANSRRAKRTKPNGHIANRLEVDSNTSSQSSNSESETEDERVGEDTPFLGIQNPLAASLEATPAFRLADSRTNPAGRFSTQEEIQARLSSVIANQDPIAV
Torsin-1A-interacting protein 2 (Homo sapiens), sequence (Q8NFQ8 whole entry, looked up): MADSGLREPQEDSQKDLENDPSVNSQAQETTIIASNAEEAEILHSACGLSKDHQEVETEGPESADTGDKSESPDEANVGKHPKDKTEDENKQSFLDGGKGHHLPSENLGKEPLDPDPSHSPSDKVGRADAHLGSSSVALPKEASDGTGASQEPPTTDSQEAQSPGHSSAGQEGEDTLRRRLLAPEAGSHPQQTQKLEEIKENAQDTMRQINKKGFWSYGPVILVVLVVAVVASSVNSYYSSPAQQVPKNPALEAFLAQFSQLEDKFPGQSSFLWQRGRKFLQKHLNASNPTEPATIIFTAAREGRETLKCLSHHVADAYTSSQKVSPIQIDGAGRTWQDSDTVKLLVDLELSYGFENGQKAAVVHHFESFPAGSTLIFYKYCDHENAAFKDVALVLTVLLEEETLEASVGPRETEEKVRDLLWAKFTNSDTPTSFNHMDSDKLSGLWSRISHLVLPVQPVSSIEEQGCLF

`[N-]=[N+]=NCc1ccccc1C[C@]1(C(=O)NCCN2CCOCC2)N=C(c2ccc(OCCCO)cc2)O[C@H]1c1ccccc1`: the composite z-score in [1] was 0.081; in [2], 0.205; in [3], -0.0085; in assay [4], 0.713; in [5], 0.0617; in assay [6], 1.32. Further, the composite z-score in [7] was 1.26; in assay [9], 0.632; in assay [10], -0.0296; in [11] it was 1.54; in assay [15], 3.22; in assay [17], -0.0519. The composite z-score in assay [18] was 1.88; in assay [19], 0.626; in assay [20], -0.0382. Further, the z-score in assay [8] was -0.849 (inactive); in [12], -2.01 (inactive); in assay [13], -0.85 (inactive); in assay [14], -2.06 (inactive); in assay [16] it was 0.677 (inactive).

For `Cc1ccc(S[C@]2(C(=O)O)CC(=O)N(Cc3ccccc3C(F)(F)F)[C@@H]2c2ccc(CO)cc2)cc1`, the composite z-score in assay [1] was 0.405; in assay [2], -0.138; in assay [3], -0.172; in [4], -0.338; in assay [5], -1.11; in [6] it was -0.343. Moreover, the composite z-score in assay [7] is 0.508; in assay [9], -0.49; in assay [10] it was -0.374; in assay [11], 0.667; in [15], 1.87; in [17], -0.0732. Further, the composite z-score in assay [18] was -1.06; in assay [19], -1.34; in assay [20], -0.225. In addition, the z-score in [8] was -0.383 (inactive); in assay [12], 0.517 (inactive); in assay [13], 0.13 (inactive); in assay [14], 0.124 (inactive); in assay [16], 0.301 (inactive).

Turning to `O=C1O[C@H](c2ccccc2)[C@H](c2ccccc2)N2[C@H]1[C@@H](C(=O)N1CCN(c3ncccn3)CC1)[C@]1(C(=O)Nc3ccc(C#CCCO)cc31)[C@H]2c1ccc(OCCO)cc1`, the composite z-score in [1] was found to be 0.0379; in [2], 1.26; in assay [3] it was 0.0229; in [4] it was 1.26; in [5] it was 1.53; in assay [6] it was 0.826. For the same molecule, the composite z-score in assay [7] was 0.995; in assay [9], 1.35; in assay [10] it was -0.0994; in assay [11], 1.54; in assay [15], 3.13; in [17] it was 0.152. In addition, the results for the composite z-score in assay [18], in assay [19] and in assay [20] were 1.47, 1.1 and 0.155, respectively. Moreover, the z-score in assay [8] is 0.0862 (inactive); in [12] it was 0.987 (inactive); in [13] it was 1.14 (inactive); in [14], 4.15 (inactive); in assay [16] it was 0.132 (inactive).

In the case of `CN(C)CCCNC(=O)[C@@]1(Cc2ccccc2I)c2ccccc2C(=O)N(Cc2ccccc2Cl)[C@H]1c1ccc(CO)cc1`, the composite z-score in assay [1] is 1.17; in assay [2], -0.576; in [3] it was 0.0516; in assay [4], 0.617; in [5], 0.0497; in assay [6] it was 1.47. Besides, the composite z-score in [7] was 1.25; in [9] it was 0.294; in assay [10] it was -0.181; in assay [11], 0.9; in [15], 2.78; in assay [17], 0.222. In addition, the composite z-score is -0.819 in [18], -0.063 in assay [19] and 0.147 in assay [20]. Besides, the z-score in assay [8] was -2.07 (inactive); in assay [12] it was -0.531 (inactive); in [13], -19.8 (active); in [14], -2.99 (inactive); in [16] it was -1.7 (inactive).

Consider `C[C@]12C(=O)N(CCCO)[C@@H]3C(=O)N(c4ccc(Cl)cc4)CC=CC31O[C@@H]1/C=C\CCCOC(=O)C12` (stereo not given in full), for which the composite z-score in assay [1] is -0.157; in [2] it was -0.549; in assay [3], -0.0895; in assay [4], -0.512; in assay [5], -1.37; in assay [6], -0.0724. The composite z-score in assay [7] is 1.13; in assay [9] it was -0.67; in [10], -0.363; in assay [11], 0.868; in assay [15], 3.16; in assay [17], -0.262. The composite z-score in assay [18] was -0.441; in assay [19] it was -0.123; in assay [20], -0.261. For the same molecule, the z-score is 1.43 (inactive) in [8]; -1.65 (inactive) in [12]; -1.51 (inactive) in assay [13]; -0.488 (inactive) in assay [14]; -0.298 (inactive) in assay [16].
